High-throughput results (PubChem BioAssay)
Only some compounds are listed: those with a hit (about 14% of all), similar ones and a draw of the others.
Cycloheximide cs – Cycloheximide Counterscreen for Small Molecule Inhibitors of Shiga Toxin; cell reporter, cycloheximide protein synthesis inhibition counterscreen; AID 2314, 2010; actives 12% (n = 300,000); max response, %; in the data active = max response mostly above about 13%, no sharp cut-off; inactive = mostly below about 14%; also: read at 38.3 µM for the half of the compounds with a filed dose; 0% is about no effect
LmPK inh – qHTS Assay for Inhibitors of Leishmania Mexicana Pyruvate Kinase (LmPK). purified LmPK, Kinase-Glo ATP luminescence, 1 h. actives 0.37% (n = 290,000). Potency, µM (titrated, usually from 57.5 µM), inactives show at the top dose activity change, negative = inhibition, usual class: inhibitors; also: potency is read from the fitted curve at half-maximal effect; % is scaled to controls: 0 for no effect and ±100 for the full control effect
Target sequence (Q27686 whole entry, looked up): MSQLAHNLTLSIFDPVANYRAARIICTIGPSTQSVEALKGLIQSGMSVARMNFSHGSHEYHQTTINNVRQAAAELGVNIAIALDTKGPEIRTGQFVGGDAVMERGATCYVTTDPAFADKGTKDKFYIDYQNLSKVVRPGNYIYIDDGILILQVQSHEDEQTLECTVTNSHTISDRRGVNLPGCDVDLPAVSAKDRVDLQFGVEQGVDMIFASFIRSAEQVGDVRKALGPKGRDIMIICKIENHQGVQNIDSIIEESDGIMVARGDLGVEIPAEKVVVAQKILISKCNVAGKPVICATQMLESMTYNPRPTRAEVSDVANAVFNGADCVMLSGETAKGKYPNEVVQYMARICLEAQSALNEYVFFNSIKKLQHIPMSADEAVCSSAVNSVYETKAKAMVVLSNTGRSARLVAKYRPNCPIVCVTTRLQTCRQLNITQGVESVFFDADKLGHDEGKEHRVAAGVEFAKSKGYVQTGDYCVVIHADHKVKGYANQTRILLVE
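Purified LmPK (0.1 nM) with 0.5 mM PEP and 0.1 mM ADP in imidazole buffer pH 7.2 with MgCl2/KCl, 1 h at room temperature. ATP formed was read by luciferase luminescence and normalized to no-enzyme and uninhibited controls.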
NS1 function inh – qHTS Assay for Inhibitors of Influenza NS1 Protein Function. actives 0.4% (n = 270,000). Potency, µM (top dose mostly 46.1 µM), for inactives: at the top dose activity, positive = more growth; calls by dose curve; also: potency is read from the fitted curve at half-maximal effect; actives are rising curves; nearly all actives have a fitted effect of over 50% in size
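In this qHTS, NS1 from influenza A is expressed in budding yeast, where it slows growth. Cells are switched from glucose to 2% galactose medium (pH 6.0, -URA), treated with compound, and growth recovery is read at OD600.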
Giardia FBPA inh – qHTS Assay for Inhibitors of Fructose-1,6-bisphosphate Aldolase from Giardia Lamblia; A8B2U2; purified Giardia FBPA; Potency, µM (doses to about 59.6 µM), without a hit: at the highest dose activity, negative = inhibition, actives largely listed as inhibitors; actives 0.71% (n = 290,000); also: potency is read from the fitted curve at half-maximal effect; % is scaled to controls: 0 for no effect and ±100 for the full control effect; nearly all actives have a fitted effect of over 55% in size
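Giardia FBPA (40 nM reagent) was preincubated 10 min at RT with compound (up to 57.5 uM final), then substrate plus GAPDH/TPI/NAD/arsenate coupling system with diaphorase/resazurin was added; resorufin fluorescence (525/598 nm) was read after 20 min.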
Shiga toxin inh – A qHTS for Small Molecule Inhibitors of Shiga Toxin; Vero cells, Shiga toxin protein synthesis inhibition reporter; inhibition, % at 38.7 µM; actives 9.2% (n = 290,000); AID 2315, 2010; in the data active = inhibition mostly above about 28%, no sharp cut-off; inactive = mostly below about 43%; also: 0% is about no effect
* hit, by the source's call; ? = inconclusive; . = no result shown; + = active, no number; [ ] = dose if it differs, or a comment. Unless noted, calls follow the shape of the dose curve; as a rule, active = well fitted curve in the direction sought with a large enough effect; inconclusive = small, poorly fitted or top-dose-only effect, or another doubt; inactive = no such curve, though single readings can be large; an effect the other way counts as inactive or inconclusive.

SMILES	Cycloheximide cs	LmPK inh	NS1 function inh	Giardia FBPA inh	Shiga toxin inh
C=CC(C1=CC(=O)C(OC)=CC1=O)c1ccccc1 (stereo not given)	.	.	.	20µM*	.
CN(C)c1ccc(N2C(=NC(=O)CCc3ccccc3)SC3CS(=O)(=O)CC32)cc1 (stereo not given)	19*	-1%	5%	.	24
CCOC(=O)c1cnc2ccc(OCC)cc2c1NCc1ccccc1	19*	4%	-102%	?	42*
C/C(=N/NC(=O)c1ccoc1C)C12CC3CC(CC(C3)C1)C2	39*	5%	7%	-5%	5
CCOCCCNc1ncnc2c1[nH]c1ccccc12	13*	-2%	-27%	-1%	-2
O=C(c1ccncc1)N1CCC2(CC1)CCN(c1ccncc1)CC2	.	.	.	1%	.
NS(=O)(=O)c1ccc(CCNc2ccccc2[N+](=O)[O-])cc1	36*	9%	1%	3%	77*
N/C(=N\OC(=O)C12CC3CC(CC(C3)C1)C2)c1cccnc1	19*	1%	-2%	5%	17
CC(C)NC(=O)CN1C(=O)CSc2ccc(S(=O)(=O)N3CCCC3)cc21	6	1%	-10%	11%	-10
CCN(CC(=O)Nc1c(F)cccc1F)C(=O)C1CCCN(C(=O)c2ccc(Cl)cc2)C1 (stereo not given)	7	-5%	-65%	.	-15
COc1cccc(C(=O)N/N=C(/CCC(=O)O)c2ccccc2)c1	52*	-2%	13%	-1%	+
CN1CCN(c2nc(-c3cccs3)cc(C(F)(F)F)n2)CC1	-4	2%	-4%	-27%	-13
COc1ccc(-c2cccc(NC(=O)COc3ccc(Cl)cc3)c2)nn1	8	1%	-54%	0%	1
CCOc1cc(CNc2ccc3c(c2)OCCO3)cc(Br)c1OCC	28*	-1%	13%	-10%	67*
O=C(Nc1ccc(-n2cc(Cl)cn2)cc1)c1ccncc1	8	-6%	-2%	4%	10
Cc1ccc(S(=O)(=O)N2CCN(c3ncnc4sccc34)CC2)cc1	-3	0%	-51%	.	-8
CCN(CC(=O)NCCCn1ccnc1)S(=O)(=O)c1ccc(C)cc1	2	-2%	0%	-6%	-5
COc1ccc(-c2nc(CS(=O)CC(=O)N3CCOCC3)c(C)o2)cc1OC (stereo not given)	-5	-10%	-2%	.	-7
Cn1c(=O)c(-c2cc(Br)ccc2N)nc2ccccc21	33*	4%	-9%	-18%	60
Cc1cc(/C=C2\C(=O)NN(c3ccccc3)C2=O)c(C)n1-c1ccccc1O	34*	4%	-3%	9%	46*
CC(=O)c1cccc(Nc2nc(-c3sc(N)nc3C)cs2)c1	20*	1%	23%	?	42
CCn1c(COc2ccccc2)nnc1SCC(=O)NC1CC1	-1	0%	3%	.	-2
CN(C)N1C(N)=C(C#N)C(c2cccc([N+](=O)[O-])c2)C2=C1CC(C)(C)CC2=O (stereo not given)	-10	0%	5%	-6%	9
COc1cc(OC)cc(C(=O)Nc2ccccc2C(=O)N2CCCC2)c1	30*	-1%	-14%	-2%	60*
Cc1nn(-c2ccc([N+](=O)[O-])cc2)c2c1C(c1cccc(Br)c1)N1C(=N2)C(=O)Nc2ccccc21 (stereo not given)	-1	-1%	21%	3%	-4
SMILES	Cycloheximide cs	LmPK inh	NS1 function inh	Giardia FBPA inh	Shiga toxin inh
O=C(NCc1cccnc1)C1CCC(CNS(=O)(=O)c2cccc3nsnc23)CC1 (stereo not given)	2	4%	4%	5%	1
COc1ccc(N/C=C/C(=O)c2ccc3c(c2)OCO3)cc1OC	67*	-7%	-36%	-17%	61*
O=C(O)C1CCC1C(=O)Nc1nc(-c2ccc(Cl)s2)cs1 (stereo not given)	0	0%	-1%	17%	-2
C/C(=N\NC(=O)C(=O)Nc1cc(Cl)ccc1Cl)c1ccncc1	-4	0%	4%	0%	2
N#Cc1ccc(NC(=O)c2cccs2)nc1	24*	-9%	-4%	-3%	74*
CNC(=O)c1cccnc1Nc1cccc(C(F)(F)F)c1	27*	0%	-39%	-5%	11
Cc1cccc(C(=O)NCC2CCCO2)c1 (stereo not given)	11	-7%	3%	3%	30
COC(=O)/C(=C\Nc1ccccc1N)c1ncc(C(F)(F)F)cc1Cl	68*	-1%	-3%	2%	101*
